Reference: PubChem BioAssay
Unmarked numbers belong to inactive results. A call without a number means that no potency is given here. For some of these results: Potency and affinity values are given separately. Active and inactive are the calls of the source. Unless noted, how the calls were made is not given here.

Columns and labels:
[1] = antimalarial activity against Dd2 strain (AID 2302;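 active means growth inhibition above 50% at the single 2 µM test dose, taken to imply half-maximal potency below 2 µM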); details: P. falciparum Dd2 in RBCs, LDH growth readout, 72 h; at 2 µM; hits give high values
[2] = HepG2 cytotoxicity, primary screen, cytotoxicity control for P. falciparum antimalarial project, cell-based, ATP luminescence (AID 2303;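 active means inhibition above 50%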); details: HepG2 viability, 24-48 h, at 10 µM, hits give high values
[3] = target: L-lactate dehydrogenase (Plasmodium falciparum (isolate CDC / Honduras)) (UniProt Q27743); assay: PfLDH activity inhibition – cell lysate, 3D7 strain, counter-screen for P. falciparum growth inhibition project (AID 2304); details: P. falciparum 3D7 crude extract, LDH APAD/NBT absorbance; at 2 µM; hits give high values
[4] = inhibition of 3D7 malaria parasite growth – strain 3D7 (AID 2306); details: P. falciparum 3D7 erythrocytic growth, LDH absorbance, 72 h; at 2 µM; hits give high values
[5] = target: Calcium-dependent protein kinase 1 (Plasmodium falciparum (isolate 3D7)) (UniProt P62344); assay: PfCDPK1 kinase inhibitors, biochemical, TCAMS library (AID 1159585; cut-off not given, nearly all actives have IC50 up to about 0.98 µM;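 further: inhibitors leave more ATP so luminescence rises with inhibition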); details: recombinant PfCDPK1, Kinase-Glo ATP depletion luminescence
[6] = target: Plasmodium falciparum protein kinase 6 (PK6, PF3D7_1337100) (UniProt Q8IDW1); assay: PfPK6 kinase inhibitors, biochemical, TCAMS library (AID 1159586); details: recombinant PfPK6, Kinase-Glo ATP depletion luminescence
[7] = target: Protein kinase 7 (PK7), Plasmodium falciparum 3D7 (PF3D7_0213400) (UniProt Q7YTF7); assay: inhibition of Plasmodium PK7 catalytic activity – biochemical, TCAMS antimalarial set, Kinase-Glo luminescence (AID 1159587); details: recombinant PfPK7, Kinase-Glo ATP depletion luminescence
[8] = target: Calcium-dependent protein kinase 4 (Plasmodium falciparum (isolate 3D7)) (UniProt Q8IBS5); assay: PfCDPK4 kinase inhibitors, biochemical, TCAMS library (AID 1159588; cut-off not given, nearly all actives have IC50 up to about 0.91 µM); details: recombinant PfCDPK4, Kinase-Glo ATP depletion luminescence
Sequence of Calcium-dependent protein kinase 4 (Plasmodium falciparum (isolate 3D7)) (Q8IBS5 whole entry, looked up): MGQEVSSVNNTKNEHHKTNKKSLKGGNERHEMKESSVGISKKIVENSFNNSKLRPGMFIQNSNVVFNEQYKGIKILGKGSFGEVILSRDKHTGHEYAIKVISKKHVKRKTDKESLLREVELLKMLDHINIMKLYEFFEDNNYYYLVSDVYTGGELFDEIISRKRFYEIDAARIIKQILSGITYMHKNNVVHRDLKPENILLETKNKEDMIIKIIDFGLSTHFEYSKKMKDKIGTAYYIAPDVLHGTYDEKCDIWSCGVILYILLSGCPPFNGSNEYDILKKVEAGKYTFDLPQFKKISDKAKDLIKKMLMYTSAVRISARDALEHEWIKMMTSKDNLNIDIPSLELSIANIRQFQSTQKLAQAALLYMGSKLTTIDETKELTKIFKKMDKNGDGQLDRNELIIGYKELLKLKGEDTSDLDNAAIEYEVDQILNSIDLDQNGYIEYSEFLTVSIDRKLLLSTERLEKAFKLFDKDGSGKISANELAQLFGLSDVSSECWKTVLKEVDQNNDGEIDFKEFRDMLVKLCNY

Sequence of Calcium-dependent protein kinase 1 (Plasmodium falciparum (isolate 3D7)) (P62344 whole entry, looked up): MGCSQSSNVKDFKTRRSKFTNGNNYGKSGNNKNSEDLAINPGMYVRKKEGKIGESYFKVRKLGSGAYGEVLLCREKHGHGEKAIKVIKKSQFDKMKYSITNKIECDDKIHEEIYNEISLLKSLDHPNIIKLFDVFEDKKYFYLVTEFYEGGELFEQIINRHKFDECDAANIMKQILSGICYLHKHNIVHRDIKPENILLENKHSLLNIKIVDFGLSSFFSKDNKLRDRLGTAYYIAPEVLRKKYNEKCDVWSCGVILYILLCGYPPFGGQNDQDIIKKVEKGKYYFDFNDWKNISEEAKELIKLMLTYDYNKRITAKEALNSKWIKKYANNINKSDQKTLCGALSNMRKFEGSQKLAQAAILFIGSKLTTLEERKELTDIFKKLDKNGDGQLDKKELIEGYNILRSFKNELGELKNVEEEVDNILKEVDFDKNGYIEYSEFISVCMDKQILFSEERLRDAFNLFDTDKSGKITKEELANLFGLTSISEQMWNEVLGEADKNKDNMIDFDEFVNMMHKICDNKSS
Sequence of Plasmodium falciparum protein kinase 6 (PK6, PF3D7_1337100) (Q8IDW1 1-305): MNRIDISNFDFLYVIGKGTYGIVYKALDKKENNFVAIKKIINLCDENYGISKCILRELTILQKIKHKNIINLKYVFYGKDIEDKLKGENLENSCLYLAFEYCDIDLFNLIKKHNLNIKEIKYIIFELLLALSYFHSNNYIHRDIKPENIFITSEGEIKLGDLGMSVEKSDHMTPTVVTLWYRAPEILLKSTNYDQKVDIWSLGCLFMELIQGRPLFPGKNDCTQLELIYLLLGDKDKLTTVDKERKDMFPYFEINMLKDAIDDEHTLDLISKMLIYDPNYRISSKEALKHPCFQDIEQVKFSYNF
Sequence of Protein kinase 7 (PK7), Plasmodium falciparum 3D7 (PF3D7_0213400) (Q7YTF7 1-343): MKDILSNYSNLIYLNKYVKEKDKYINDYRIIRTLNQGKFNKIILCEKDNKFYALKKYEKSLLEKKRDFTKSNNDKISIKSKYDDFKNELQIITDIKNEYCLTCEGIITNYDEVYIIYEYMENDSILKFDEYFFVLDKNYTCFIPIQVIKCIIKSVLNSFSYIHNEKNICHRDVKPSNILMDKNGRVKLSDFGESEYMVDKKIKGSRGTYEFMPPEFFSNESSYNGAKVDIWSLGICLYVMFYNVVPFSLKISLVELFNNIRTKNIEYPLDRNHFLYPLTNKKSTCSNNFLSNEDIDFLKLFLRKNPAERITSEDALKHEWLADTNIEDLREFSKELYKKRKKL
Sequence of L-lactate dehydrogenase (Plasmodium falciparum (isolate CDC / Honduras)) (Q27743 whole entry, looked up): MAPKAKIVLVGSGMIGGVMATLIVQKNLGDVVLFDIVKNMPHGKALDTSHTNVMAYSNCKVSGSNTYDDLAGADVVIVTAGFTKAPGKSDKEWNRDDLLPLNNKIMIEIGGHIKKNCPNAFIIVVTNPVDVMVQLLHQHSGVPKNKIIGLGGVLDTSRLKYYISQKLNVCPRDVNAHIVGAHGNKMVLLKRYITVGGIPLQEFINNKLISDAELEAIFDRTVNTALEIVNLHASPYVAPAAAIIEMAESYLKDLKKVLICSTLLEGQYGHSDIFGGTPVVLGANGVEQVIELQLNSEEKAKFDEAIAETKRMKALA

In the case of `CCC(=O)Nc1cc(=O)[nH]c2nc(-c3ccc(Cl)cc3)nn12`, the growth inhibition [1] is reported as 62% (active), the inhibition [2] is reported as 3% and the inhibition [3] is reported as -11%. The growth inhibition [4] was 84% (active), the outcome [5] was “inactive” and the outcome [6] was “inactive”. For the same compound, the outcome [7] was “inactive” and the outcome [8] was “inactive”.

In the case of `Cc1ccc(NC(=O)NC2CCN(CCCCCNC(=O)[C@@H]3C[C@H]3c3ccc(Cl)c(Cl)c3)CC2)cc1`, the growth inhibition [1] is reported as 19%, the inhibition [2] is reported as 35% and the inhibition [3] is reported as 1%. The growth inhibition [4] was 101% (active), the outcome [5] was “inactive” and the outcome [6] was “inactive”. For the same compound, the outcome [7] was “inactive” and the outcome [8] was “inactive”.

For `Cc1[nH]c(C)c(Cc2ccc(Oc3ccc(OC(F)(F)F)cc3)cc2)c(=O)c1Br`, the growth inhibition [1] was 87% (active), the inhibition [2] was 29% and the inhibition [3] was -1%. The growth inhibition [4] was 96% (active), the outcome [5] was “inactive” and the outcome [6] was “inactive”. For the same compound, the outcome [7] was “inactive” and the outcome [8] was “inactive”.

`O=C(/C=C/c1ccc(Cl)c(Cl)c1)NCCCCCN1CCC(CCNC(=O)/C=C/c2ccccc2F)CC1` gave a growth inhibition [1] of 1%, an inhibition [2] of 47% and an inhibition [3] of -2%. The growth inhibition [4] was 94% (active), the outcome [5] was “inactive” and the outcome [6] was “inactive”. For the same compound, the outcome [7] was “inactive” and the outcome [8] was “inactive”.

Compound `COc1ccc2nccc(NC(=O)C3CCC(NCc4ccc5c(c4)NC(=O)CS5)CC3)c2c1` (stereo not given) has a growth inhibition [1] of 19%, an inhibition [2] of 0% and an inhibition [3] of -4%. The growth inhibition [4] was 94% (active), the outcome [5] was “inactive” and the outcome [6] was “inactive”. The outcome [7] was “inactive” and the outcome [8] was “inactive”.

For `CO/C(=C\C=C\c1cc2cc(Cl)c(Cl)cc2[nH]1)C(=O)NCCCN1CCN(c2cccc(CCO)c2)CC1`, the growth inhibition [1] was 32%, the inhibition [2] was 61% (active) and the inhibition [3] was -1%. The growth inhibition [4] was 101% (active), the outcome [5] was “inactive” and the outcome [6] was “inactive”. The outcome [7] was “inactive” and the outcome [8] was “inactive”.

With `O=C(Nc1ccc2c(c1)CCNCC2)c1ccc(-c2ccc(Cl)cc2)cc1` the growth inhibition [1] was 38%, the inhibition [2] was 71% (active) and the inhibition [3] was 0%. For the same compound, the growth inhibition [4] was 96% (active), the outcome [5] was “inactive” and the outcome [6] was “inactive”. The outcome [7] was “inactive” and the outcome [8] was “inactive”.

With `CC(C)Cc1cn(-c2nc(-c3nc4ccccc4[nH]3)cs2)c2ccncc12` the growth inhibition [1] was 99% (active), the inhibition [2] was 34% and the inhibition [3] was -2%. The growth inhibition [4] was 102% (active), the outcome [5] was “inactive” and the outcome [6] was “inactive”. The outcome [7] was “inactive” and the outcome [8] was “inactive”.

Work on `Cn1cnc(CCNC(=O)c2ccc(-c3ccc(-c4nc5ccc(F)cc5[nH]4)cc3)cc2)c1` yielded a growth inhibition [1] of 15%, an inhibition [2] of 17% and an inhibition [3] of 0%. For the same compound, the growth inhibition [4] was 92% (active), the outcome [5] was “inactive” and the outcome [6] was “inactive”. The outcome [7] was “inactive” and the outcome [8] was “inactive”.

In the case of `CCCC(=O)c1cnc2c(Oc3cc(Cl)ncn3)cccc2c1Nc1ccccc1C`, the growth inhibition [1] is reported as 85% (active), the inhibition [2] is reported as 6% and the inhibition [3] is reported as 6%. The growth inhibition [4] was 99% (active), the outcome [5] was “inactive” and the outcome [6] was “inactive”. For the same compound, the outcome [7] was “inactive” and the outcome [8] was “inactive”.

`COc1ccc(N2CCN(CCCCNC(=O)c3ccc(NC(=O)c4ccc(Cl)cc4)cc3)CC2)c(OC)c1` gave a growth inhibition [1] of 22%, an inhibition [2] of 25% and an inhibition [3] of 6%. For the same compound, the growth inhibition [4] was 97% (active), the outcome [5] was “inactive” and the outcome [6] was “inactive”. For the same compound, the outcome [7] was “inactive” and the outcome [8] was “inactive”.

For `O=C(c1ccc(-c2ccc(-c3nc4ccccc4[nH]3)s2)cc1)N1CCCCC1CN1CCC(O)C1` (stereo not given), the growth inhibition [1] was 55% (active), the inhibition [2] was 18% and the inhibition [3] was 2%. The growth inhibition [4] was 84% (active), the outcome [5] was “inactive” and the outcome [6] was “inactive”. For the same compound, the outcome [7] was “inactive” and the outcome [8] was “inactive”.

With `CC(C)[C@H](NC(=O)c1ccc(O)c(-c2ccc(Cl)c(Cl)c2)c1)C(=O)NCCN1CCCC1` the growth inhibition [1] was 83% (active), the inhibition [2] was 4% and the inhibition [3] was 4%. For the same compound, the growth inhibition [4] was 98% (active), the outcome [5] was “inactive” and the outcome [6] was “inactive”. The outcome [7] was “inactive” and the outcome [8] was “inactive”.

`CCN(CCO)Cc1ccc(-c2ccc(NS(=O)(=O)c3cccc4cccnc34)cc2)cc1` showed a growth inhibition [1] of 16%, an inhibition [2] of 25% and an inhibition [3] of 2%. The growth inhibition [4] was 92% (active), the outcome [5] was “inactive” and the outcome [6] was “inactive”. For the same compound, the outcome [7] was “inactive” and the outcome [8] was “inactive”.

Compound `CS(=O)(=O)c1cccc(-c2cnc(N)c3cc(-c4ccc5c(c4)OCO5)ccc23)c1` has a growth inhibition [1] of 23%, an inhibition [2] of 37% and an inhibition [3] of 1%. For the same compound, the growth inhibition [4] was 91% (active), the outcome [5] was “inactive” and the outcome [6] was “inactive”. The outcome [7] was “inactive” and the outcome [8] was “inactive”.

For `Cc1cnccc1/C=C/c1cccc(OCCN2CCc3ccc(S(C)(=O)=O)cc3CC2)c1`, the growth inhibition [1] was 80% (active), the inhibition [2] was 9% and the inhibition [3] was -4%. The growth inhibition [4] was 93% (active), the outcome [5] was “inactive” and the outcome [6] was “inactive”. For the same compound, the outcome [7] was “inactive” and the outcome [8] was “inactive”.

Work on `O=C(N1CCN(c2cccc(C(F)(F)F)c2)CC1)C(Cl)(Cl)Cl` yielded a growth inhibition [1] of 35%, an inhibition [2] of -8% and an inhibition [3] of 2%. For the same compound, the growth inhibition [4] was 89% (active), the outcome [5] was “inactive” and the outcome [6] was “inactive”. The outcome [7] was “inactive” and the outcome [8] was “inactive”.

`Fc1ccc(Nc2ccnc3cc(I)ccc23)c(Cl)c1` showed a growth inhibition [1] of 24%, an inhibition [2] of 35% and an inhibition [3] of 1%. For the same compound, the growth inhibition [4] was 95% (active), the outcome [5] was “inactive” and the outcome [6] was “inactive”. For the same compound, the outcome [7] was “inactive” and the outcome [8] was “inactive”.

With `O=C(Cc1cnc[nH]1)Nc1cccc(-c2cccc(-c3nc4ccc(C(F)(F)F)cc4[nH]3)c2)c1` the growth inhibition [1] was 101% (active), the inhibition [2] was 35% and the inhibition [3] was -3%. The growth inhibition [4] was 102% (active), the outcome [5] was “inactive” and the outcome [6] was “inactive”. For the same compound, the outcome [7] was “inactive” and the outcome [8] was “inactive”.

For `COc1cccc(NC(=O)CSc2nc(-c3ccccc3Cl)ns2)c1`, the growth inhibition [1] was 100% (active), the inhibition [2] was 7% and the inhibition [3] was 2%. For the same compound, the growth inhibition [4] was 99% (active), the outcome [5] was “inactive” and the outcome [6] was “inactive”. The outcome [7] was “inactive” and the outcome [8] was “inactive”.
